# RXFP1 agonist: qHTS Assay for Agonists of the Relaxin Receptor RXFP1 | Relaxin receptor 1 (Homo sapiens), Q9HBX9 | HEK293T-RXFP1 cAMP TR-FRET, 30 min; response scale: percent of porcine relaxin response, buffer zero | Potency, µM (highest dose often 57.5 µM), for inactives: at the top dose activation, actives largely listed as activators | 0.3% of 370,000 active | AID 2676, 2010; note: potency is the fitted concentration of half-maximal effect; % is set by controls: 0 for no effect and ±100 for the full control effect; nearly all actives have a fitted effect of over 60% in size
# Target sequence (Q9HBX9 whole entry, looked up): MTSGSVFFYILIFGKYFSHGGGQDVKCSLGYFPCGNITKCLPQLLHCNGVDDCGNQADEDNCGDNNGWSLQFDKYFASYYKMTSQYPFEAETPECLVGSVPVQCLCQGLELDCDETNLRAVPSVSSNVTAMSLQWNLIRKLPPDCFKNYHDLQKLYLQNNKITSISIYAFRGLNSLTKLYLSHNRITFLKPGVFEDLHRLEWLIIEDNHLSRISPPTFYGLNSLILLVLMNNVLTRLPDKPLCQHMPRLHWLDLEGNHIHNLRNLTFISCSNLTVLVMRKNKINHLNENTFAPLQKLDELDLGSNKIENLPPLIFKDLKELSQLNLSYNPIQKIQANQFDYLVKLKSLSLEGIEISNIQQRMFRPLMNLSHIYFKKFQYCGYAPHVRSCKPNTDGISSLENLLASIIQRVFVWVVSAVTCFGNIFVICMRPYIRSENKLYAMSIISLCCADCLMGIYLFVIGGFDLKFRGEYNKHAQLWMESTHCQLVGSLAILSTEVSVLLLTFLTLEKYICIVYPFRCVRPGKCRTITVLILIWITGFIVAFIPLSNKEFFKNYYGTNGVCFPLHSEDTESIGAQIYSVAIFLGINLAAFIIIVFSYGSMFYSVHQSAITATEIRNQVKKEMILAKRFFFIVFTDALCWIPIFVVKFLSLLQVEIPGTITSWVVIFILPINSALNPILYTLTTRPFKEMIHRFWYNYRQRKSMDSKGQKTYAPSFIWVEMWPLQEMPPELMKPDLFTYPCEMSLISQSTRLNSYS
#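 HEK293 cells stably expressing RXFP1, treated 30 min at 37C with compounds plus PDE4 inhibitor Ro 20174; cAMP measured by HTRF TR-FRET. Normalized to buffer and 29 nM porcine relaxin; EC50 by Hill fit.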
# gsp antag: qHTS for Antagonists of gsp, the Etiologic Mutation Responsible for Fibrous Dysplasia/McCune-Albright Syndrome: qHTS; gsp-mutant cells, cAMP HTRF, 30 min; Potency, µM (doses to about 76.9 µM), for the others: at the top dose activity change, negative = inhibition, hits mostly inhibitors; 0.4% of 340,000 active; AID 624288, 2012; calls by dose curve; cell line not stated here;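 note: intracellular cAMP measured with PDE inhibitor Ro 20-1724 present during compound exposure; potency is the fitted concentration of half-maximal effect; % is set by controls: 0 for no effect and ±100 for the full control effect; nearly all actives have a fitted effect of over 65% in size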
#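 HTRF cAMP read-out (cAMP-d2 plus anti-cAMP antibody-K in lysis buffer, 30 min RT). Before lysis, cells are exposed to compounds with […] for 30 min at 37C in DPBS containing Ca/Mg, BSA and Tween 20.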
# RXFP1 antagonist: qHTS Assay for Antagonists of the Relaxin Receptor RXFP1. Relaxin receptor 1 (Homo sapiens), Q9HBX9. AID 1259400, 2018. 0.59% of 350,000 active. activity change, negative = inhibition, % at 57.5 µM. HEK293-RXFP1, relaxin-stimulated cAMP HTRF, 30 min; active compounds read low;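 active = activity change of -60% or lower, but not beyond a set lower limit; inconclusive = change between -60% and -40%, or beyond the set limit; inactive = change above -40%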; note: % is set by controls: 0 for no effect and ±100 for the full control effect
# gsp agonist: qHTS for Agonist of gsp, the Etiologic Mutation Responsible for Fibrous Dysplasia/McCune-Albright Syndrome: qHTS | gsp mutant cells, cAMP HTRF, 30 min | Potency, µM (top dose mostly 76.9 µM), without a hit: at the highest dose activation (cAMP increase), hits mostly activators | 0.13% of 340,000 active; active = well fitted activation curve with a large enough effect; inconclusive = small, poorly fitted or top-dose-only effect, or another doubt; inactive = no such curve, though single readings can be large or run the other way; cell line not stated here;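 note: phosphodiesterase inhibitor Ro 20-1724 added with compounds to block cAMP breakdown; potency is the fitted concentration of half-maximal effect; nearly all actives have a fitted effect of over 60% in size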
#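 Cells stably selected in G418 were plated at 2000/well, grown 16-24 hr, then given compounds in DMSO with the PDE inhibitor […] (300 uM solution added) for 30 min at 37C; cAMP was read by HTRF.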
# Mm-Cpn inhibitor: Inhibitors of TCP-1 ring complex (TRiC) of Methanococcus maripaludis (MmCpn): qHTS | Chaperonin Mm-Cpn (Methanococcus maripaludis) | purified Mm-Cpn ATPase, ADP Transcreener TR-FRET | Potency, µM (highest dose often 76.9 µM), for the others: at the top dose activity, negative = inhibition, usual class: inhibitors | 0.031% of 330,000 active; note: potency is the fitted concentration of half-maximal effect; % is set by controls: 0 for no effect and ±100 for the full control effect; nearly all actives have a fitted effect of over 80% in size
#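 ATP (10 uM final) was added to archaeal chaperonin (25 nM final) after 10 min exposure to test compound at 37°C; after 30 min further incubation, ADP was detected by competitive TR-FRET.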
# CCT modulator: High-Throughput Screening for Modulators of Cytosolic Chaperonin Activity. purified chaperonin ATPase assay, HTRF ADP detection, 30 min. activity change, % (concentration not given with the values), hits read low. 0.3% of 360,000 active. AID 651819, 2012; in the data active = activity change below about -30%; note: % is set by controls: 0 for no effect and ±100 for the full control effect
#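 We incubate TRiC, 40 or 20 nM final, with library compounds at 76 uM and 10 uM ATP for 30 min at 37 °C. ADP formed is detected with Transcreener HTRF reagents after 30 min at room temperature.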
# * marks the source's active call; other numbers are inactive results; ? = inconclusive; nt = not tested or not shown; [ ] = dose if it differs, or a comment. This is a sample that favours compounds with a hit; in the whole collection about 1.2% have one here. Unless noted, calls come from the whole dose curve; as a rule, active = well fitted curve in the direction sought with a large enough effect; inconclusive = small, poorly fitted or top-dose-only effect, or another doubt; inactive = no such curve, though single readings can be large; an effect the other way counts as inactive or inconclusive.
SMILES,RXFP1 agonist,gsp antag,RXFP1 antagonist,gsp agonist,Mm-Cpn inhibitor,CCT modulator
COc1ccc(/C=N/Nc2nc(-c3cccc(S(=O)(=O)N4CCCC4)c3)cs2)cc1OC,1%,12%,-4,-50%,-3%,-4
CC(C)(C)c1ccc2c(c1)OC(C(=O)N/N=C\c1ccccn1)CO2 (stereo not given),-2%,3%,-61*,-46%,-1%,0
Cc1ccccc1NC(=O)Cn1nnc(C(=O)NCCc2ccccc2)c1N,1%,nt,nt,nt,nt,nt
Cc1nn(C(C)C)c(C)c1CN1CCC(C(=O)Nc2cccc(-c3cccc(F)c3)c2)CC1,0%,-1%,-82*,11%,0%,-2
CN(c1cccc(NC(=O)c2ccc(Cl)c(S(=O)(=O)Nc3ccccc3)c2)c1)S(C)(=O)=O,0%,8.9µM*,-28,-12%,2%,1
O=c1c(-c2c(O)cc(O)c3c2O[C@H](c2ccc(O)cc2)CC3)c(-c2ccc(O)cc2)oc2cc(O)cc(O)c12,nt,-17%,nt,11%,35µM*,-2
N#CSCC(=O)O,nt,nt,-21,nt,nt,nt
COc1ccccc1CC(=O)Nc1nc(-c2ccc(F)c(F)c2)cs1,-2%,?,-15,-6%[15.4 µM],0%,0
N#Cc1ccc(OCC(=O)OCC(=O)c2ccc[nH]2)cc1,0%,-20%,-8,6%[15.4 µM],-3%,-1
COc1ccc(N2CCN(C(=O)Cn3nc(Cc4cccnc4)c4ccccc4c3=O)CC2)cc1,11%,nt,18,nt,nt,nt
COc1ccc(-c2noc(-c3ccc(N4CCCC4)c([N+](=O)[O-])c3)n2)cc1,13%,nt,nt,nt,nt,nt
COc1ccccc1N(C(C)=O)C1=C(Cl)C(=O)c2ccccc2C1=O,nt,nt,-87*,-44%,nt,1
NC(=O)C1CCN(c2nc(-c3cccc(Br)c3)cs2)CC1,nt,nt,nt,nt,-1%,nt
CC(C)CCN1C(=O)c2ccc(C(=O)Nc3ccc(Br)cc3C(=O)O)cc2C1=O,0%,35µM*,-7,5%,2%,-4
Cc1ccc(NC(=O)CN2C(=O)NC(C)(c3ccccc3)C2=O)c(C)c1 (stereo not given),-2%,2%,8,3%[15.4 µM],0%,-60*
CCOc1ccc(NC(=O)CN(C)C(=O)CCNC(=O)c2ccccc2Cl)cc1OCC,0%,-16%,-9,-21%,-3%,-44*
O=C(CSc1ccc2nnc(-c3ccccn3)n2n1)Nc1ccccc1,23%,14%,2,-20%[15.4 µM],-1%,-1
CC1CCN(C(=O)CN2C(=O)c3ccccc3S2(=O)=O)CC1,0%,-13%,-2,-5%,0%,0
O=C(CCC1N=C2c3ccccc3N=C(SCc3cccc(F)c3)N2C1=O)NCc1cccs1 (stereo not given),1%,nt,-29,nt,nt,nt
O=S(=O)(c1ccc(C(F)(F)F)cc1)N1CCCN(c2ccc(C(F)(F)F)cn2)CC1,-1%,1%,-11,1%[15.4 µM],1%,-34*
O=C(Nc1cccc(C(=O)NC2CC2)c1)c1ccc(Cl)c(S(=O)(=O)N2CCOCC2)c1,1%,-10%,4,3%,-2%,0
Cc1cccc(OCC(=O)Nc2ccccc2C(F)(F)F)c1,4%,14%,5,-48%,1%,-1
CCOc1cc(-c2ccc(OC(=O)c3ccccc3F)cc2)cc(=O)c2c(C)oc(C)c12,-2%,nt,-97*,nt,nt,nt
Cc1cc(C)c(C#N)c(SCC(=O)c2cccs2)n1,-1%,1%,-7,-28%,-4%,1
Cc1ccc(S(=O)(=O)CCC(=O)NCCN2C(=O)S/C(=C\c3ccccc3)C2=O)cc1,0%,50µM*,-22,4%,0%,-2
Oc1c(Br)cc(Br)cc1/C=N/NC(=S)N[C@H]1CC2C=CC1C2 (stereo not given in full),0%,-19%,-72*,9%[15.4 µM],-1%,-2

# Screening data as filed in PubChem.
